# Data taken from paper PMC11006913.
# Numbering of substitutions follows the chain as printed.
# Columns and labels:
# Assay in all cases: PBM; 200 nM protein, PBS
# Settings in all cases: dsDNA, one strand shown
# [1] = biological target: HOXA2 (Homo sapiens, UniProt O43364 129-215, R185T)
# [2] = biological target: HOXA2 (Homo sapiens, UniProt O43364 129-215, R185K)
# [3] = biological target: HOXA2 (Homo sapiens, UniProt O43364 129-215, Y150S)
# [4] = biological target: HOXA4 (Homo sapiens, UniProt Q00056 201-287, W262F)
# Chain of HOXA4 (Q00056 201-287 W262F): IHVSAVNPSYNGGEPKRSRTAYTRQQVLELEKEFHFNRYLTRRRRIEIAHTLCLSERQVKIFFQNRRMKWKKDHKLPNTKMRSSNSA
# [5] = biological target: HOXA2 (Homo sapiens, UniProt O43364 129-215)
# Chain of HOXA2 (Homo sapiens, UniProt O43364 129-215) (O43364 129-215): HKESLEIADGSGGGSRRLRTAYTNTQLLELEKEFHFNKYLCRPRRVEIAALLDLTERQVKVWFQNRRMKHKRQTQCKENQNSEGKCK
# [6] = biological target: ALX3 (Homo sapiens, UniProt O95076 139-225, N203Q)
# Chain of ALX3 (Homo sapiens, UniProt O95076 139-225, N203Q) (O95076 139-225 N203Q): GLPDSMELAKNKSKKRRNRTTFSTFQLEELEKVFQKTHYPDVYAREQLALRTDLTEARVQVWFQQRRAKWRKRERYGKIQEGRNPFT
# [7] = biological target: ALX3 (Homo sapiens, UniProt O95076 139-225)
# Chain of ALX3 (Homo sapiens, UniProt O95076 139-225) (O95076 139-225): as the sequence (O95076 139-225 N203Q) above, with Q65N counted along it
# [8] = biological target: ALX3 (Homo sapiens, UniProt O95076 139-225, L168V)
# Chain of ALX3 (Homo sapiens, UniProt O95076 139-225, L168V) (O95076 139-225 L168V): as the sequence (O95076 139-225 N203Q) above, with L30V, Q65N counted along it
# [9] = biological target: ALX3 (Homo sapiens, UniProt O95076 139-225, N203S)
# Chain of ALX3 (Homo sapiens, UniProt O95076 139-225, N203S) (O95076 139-225 N203S): as the sequence (O95076 139-225 N203Q) above, with Q65S counted along it
# [10] = biological target: T1, PAX4 (Homo sapiens, UniProt O43316 9-242, R200K)
# T1 sequence: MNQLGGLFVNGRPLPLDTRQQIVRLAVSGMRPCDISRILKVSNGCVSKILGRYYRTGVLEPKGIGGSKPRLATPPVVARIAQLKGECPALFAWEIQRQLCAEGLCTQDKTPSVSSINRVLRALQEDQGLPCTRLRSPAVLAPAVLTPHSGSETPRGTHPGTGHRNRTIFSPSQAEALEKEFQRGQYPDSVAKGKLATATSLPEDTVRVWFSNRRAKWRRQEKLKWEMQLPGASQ
# [11] = biological target: T2, PAX4 (Homo sapiens, UniProt O43316 9-242)
# T2 sequence: T1 sequence with K192R
# [12] = biological target: T3, PAX4 (Homo sapiens, UniProt O43316 9-242, R200Q)
# T3 sequence: T1 sequence with K192Q
# [13] = biological target: T4, PAX4 (Homo sapiens, UniProt O43316 9-242, F177V)
# T4 sequence: T1 sequence with F169V, K192R
# [14] = biological target: T5, PAX4 (Homo sapiens, UniProt O43316 9-242, F177Y)
# T5 sequence: T1 sequence with F169Y, K192R
# [15] = biological target: T6, PAX4 (Homo sapiens, UniProt O43316 9-242, R227W)
# T6 sequence: T1 sequence with K192R, R219W
# [16] = biological target: T7, VENTX (Homo sapiens, UniProt O95231 78-163, R121Q)
# T7 sequence: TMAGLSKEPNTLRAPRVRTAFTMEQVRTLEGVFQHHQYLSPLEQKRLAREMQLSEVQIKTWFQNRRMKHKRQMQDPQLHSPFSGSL
# [17] = biological target: HOXA7 (Homo sapiens, UniProt P31268 116-202)
# Chain of HOXA7 (Homo sapiens, UniProt P31268 116-202) (P31268 116-202): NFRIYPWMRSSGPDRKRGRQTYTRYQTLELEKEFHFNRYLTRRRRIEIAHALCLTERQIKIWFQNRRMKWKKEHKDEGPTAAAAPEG
# [18] = biological target: T8, VENTX (Homo sapiens, UniProt O95231 78-163, Y115F)
# T8 sequence: T7 sequence with Y38F, Q44R
# [19] = biological target: HOXA7 (Homo sapiens, UniProt P31268 116-202, W177C)
# Chain of HOXA7 (Homo sapiens, UniProt P31268 116-202, W177C) (P31268 116-202 W177C): as the sequence (P31268 116-202) above, with W62C counted along it
# [20] = biological target: MSX2 (Homo sapiens, UniProt P35548 130-214)
# Chain of MSX2 (P35548 130-214): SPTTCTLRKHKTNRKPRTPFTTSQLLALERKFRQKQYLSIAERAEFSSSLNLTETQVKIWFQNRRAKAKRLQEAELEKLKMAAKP
# Chain of HOXA2 (Homo sapiens, UniProt O43364 129-215, R185T) (O43364 129-215 R185T): as the sequence (O43364 129-215) above, with R57T counted along it
# Chain of HOXA2 (Homo sapiens, UniProt O43364 129-215, R185K) (O43364 129-215 R185K): as the sequence (O43364 129-215) above, with R57K counted along it
# Chain of HOXA2 (Homo sapiens, UniProt O43364 129-215, Y150S) (O43364 129-215 Y150S): as the sequence (O43364 129-215) above, with Y22S counted along it
sequence,measurement,setting,value
GCAGGCGC,binding signal,[1],"6.79 upbm affinity estimate (log intensity, higher = more binding, comparable within an allelic series)"
same,binding signal,[2],"10 upbm affinity estimate (log intensity, higher = more binding, comparable within an allelic series)"
same,binding signal,[3],"10.3 upbm affinity estimate (log intensity, higher = more binding, comparable within an allelic series)"
same,binding signal,[4],"9.73 upbm affinity estimate (log intensity, higher = more binding, comparable within an allelic series)"
same,binding signal,[5],"6.79 upbm affinity estimate (log intensity, higher = more binding, comparable within an allelic series)"
CCGAGACC,binding signal,[6],"7.75 upbm affinity estimate (log intensity, higher = more binding, comparable within an allelic series)"
same,binding signal,[7],"7.48 upbm affinity estimate (log intensity, higher = more binding, comparable within an allelic series)"
same,binding signal,[8],"7.74 upbm affinity estimate (log intensity, higher = more binding, comparable within an allelic series)"
same,binding signal,[4],"9.94 upbm affinity estimate (log intensity, higher = more binding, comparable within an allelic series)"
same,binding signal,[9],"7.73 upbm affinity estimate (log intensity, higher = more binding, comparable within an allelic series)"
AGAGCGCG,binding signal,[10],"9.35 upbm affinity estimate (log intensity, higher = more binding, comparable within an allelic series)"
same,binding signal,[11],"9.24 upbm affinity estimate (log intensity, higher = more binding, comparable within an allelic series)"
same,binding signal,[12],"9.35 upbm affinity estimate (log intensity, higher = more binding, comparable within an allelic series)"
same,binding signal,[13],"9.32 upbm affinity estimate (log intensity, higher = more binding, comparable within an allelic series)"
same,binding signal,[14],"9.31 upbm affinity estimate (log intensity, higher = more binding, comparable within an allelic series)"
same,binding signal,[15],"9.39 upbm affinity estimate (log intensity, higher = more binding, comparable within an allelic series)"
CCTAGCTC,binding signal,[16],"8.35 upbm affinity estimate (log intensity, higher = more binding, comparable within an allelic series)"
same,binding signal,[17],"8.59 upbm affinity estimate (log intensity, higher = more binding, comparable within an allelic series)"
same,binding signal,[18],"8.28 upbm affinity estimate (log intensity, higher = more binding, comparable within an allelic series)"
same,binding signal,[19],"8.42 upbm affinity estimate (log intensity, higher = more binding, comparable within an allelic series)"
same,binding signal,[4],"9.87 upbm affinity estimate (log intensity, higher = more binding, comparable within an allelic series)"
TCCCCCCA,binding signal,[1],"7.32 upbm affinity estimate (log intensity, higher = more binding, comparable within an allelic series)"
same,binding signal,[2],"10.4 upbm affinity estimate (log intensity, higher = more binding, comparable within an allelic series)"
same,binding signal,[3],"10.2 upbm affinity estimate (log intensity, higher = more binding, comparable within an allelic series)"
same,binding signal,[4],"9.56 upbm affinity estimate (log intensity, higher = more binding, comparable within an allelic series)"
same,binding signal,[5],"7.41 upbm affinity estimate (log intensity, higher = more binding, comparable within an allelic series)"
CCGCCCCC,binding signal,[16],"8.05 upbm affinity estimate (log intensity, higher = more binding, comparable within an allelic series)"
same,binding signal,[18],"7.95 upbm affinity estimate (log intensity, higher = more binding, comparable within an allelic series)"
same,binding signal,[1],"6.99 upbm affinity estimate (log intensity, higher = more binding, comparable within an allelic series)"
same,binding signal,[2],"9.92 upbm affinity estimate (log intensity, higher = more binding, comparable within an allelic series)"
same,binding signal,[3],"10.2 upbm affinity estimate (log intensity, higher = more binding, comparable within an allelic series)"
same,binding signal,[5],"6.94 upbm affinity estimate (log intensity, higher = more binding, comparable within an allelic series)"
AATTATTA,binding signal,[17],"11.3 upbm affinity estimate (log intensity, higher = more binding, comparable within an allelic series)"
same,binding signal,[6],"8.58 upbm affinity estimate (log intensity, higher = more binding, comparable within an allelic series)"
same,binding signal,[20],"13.4 upbm affinity estimate (log intensity, higher = more binding, comparable within an allelic series)"
same,binding signal,[7],"12.3 upbm affinity estimate (log intensity, higher = more binding, comparable within an allelic series)"
same,binding signal,[14],"10.9 upbm affinity estimate (log intensity, higher = more binding, comparable within an allelic series)"
same,binding signal,[8],"9.98 upbm affinity estimate (log intensity, higher = more binding, comparable within an allelic series)"
same,binding signal,[15],"11 upbm affinity estimate (log intensity, higher = more binding, comparable within an allelic series)"
same,binding signal,[19],"8.91 upbm affinity estimate (log intensity, higher = more binding, comparable within an allelic series)"
same,binding signal,[4],"11.5 upbm affinity estimate (log intensity, higher = more binding, comparable within an allelic series)"
same,binding signal,[9],"8.68 upbm affinity estimate (log intensity, higher = more binding, comparable within an allelic series)"
GCCCCCCA,binding signal,[4],"9.58 upbm affinity estimate (log intensity, higher = more binding, comparable within an allelic series)"
GCAATTAC,binding signal,[17],"11.2 upbm affinity estimate (log intensity, higher = more binding, comparable within an allelic series)"
same,binding signal,[20],"13.7 upbm affinity estimate (log intensity, higher = more binding, comparable within an allelic series)"
same,binding signal,[19],"8.74 upbm affinity estimate (log intensity, higher = more binding, comparable within an allelic series)"
CCAGGACC,binding signal,[16],"8.04 upbm affinity estimate (log intensity, higher = more binding, comparable within an allelic series)"
same,binding signal,[18],"8.14 upbm affinity estimate (log intensity, higher = more binding, comparable within an allelic series)"
CGATTATC,binding signal,[16],"10.6 upbm affinity estimate (log intensity, higher = more binding, comparable within an allelic series)"
same,binding signal,[18],"10.6 upbm affinity estimate (log intensity, higher = more binding, comparable within an allelic series)"
AAGCTGGC,binding signal,[17],"8.32 upbm affinity estimate (log intensity, higher = more binding, comparable within an allelic series)"
same,binding signal,[19],"8.3 upbm affinity estimate (log intensity, higher = more binding, comparable within an allelic series)"
CCCCCAGC,binding signal,[16],"7.89 upbm affinity estimate (log intensity, higher = more binding, comparable within an allelic series)"
same,binding signal,[17],"8.08 upbm affinity estimate (log intensity, higher = more binding, comparable within an allelic series)"
same,binding signal,[18],"7.96 upbm affinity estimate (log intensity, higher = more binding, comparable within an allelic series)"
same,binding signal,[19],"8.17 upbm affinity estimate (log intensity, higher = more binding, comparable within an allelic series)"
